Assay results reported in PubChem BioAssay (Tox21).
“And” between values parts separate entries of the source, which are not always exact repeats. Equal values may be shown once. Records with an inconclusive call do not appear. Entries that show only a call come without a potency. Where a structure was tested more than once in an assay, its records may differ in their call. The source made the active and inactive calls. Calls follow the shape of the dose curve; as a rule, active = well fitted curve in the direction sought with a large enough effect in the repeat runs; inconclusive = weak or mixed curves; inactive = no such curve, though single readings can be large; an effect the other way counts as inactive or inconclusive.

Assays:
[1] = A CellTox Green Cytotoxicity Assay to monitor cytotoxicity in HEK293 cells - 40 hour (AID 1224871); also: nearly all actives have a fitted effect of over 45% in size; also: potency is read from the fitted curve at half-maximal effect
Method in brief: (§1)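 Fluorescence from a DNA-binding dye excluded by viable cells was measured repeatedly in the same HEK293 wells (600 cells/well) during continuous compound exposure at 37 C. Each assay gives one read point: 0, 8, 16, 24, 32 or 40 h.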

[2] = qHTS RealTime-Glo MT Cell Viability Assay in HEK293 cells - 16 hour (AID 1224872); also: nearly all actives have a fitted effect of over 50% in size; also: potency is read from the fitted curve at half-maximal effect
Method in brief: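 Viability tracked continuously by luminescence as live cells reduce a prosubstrate for NanoLuc; HEK293 cells preincubated 5 h, compound-treated at 37 C, and read at 0, 8, 16, 24, 32 and 40 h.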

[3] = qHTS RealTime-Glo MT Cell Viability Assay in HepG2 cells - 8 hour (AID 1224873); also: nearly all actives have a fitted effect of over 55% in size
Method in brief: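 HepG2 cells (600/well) mixed with RealTime-Glo MT reagent, settled 5 h at 37 C/5% CO2 before compound addition. Nonlytic NanoLuc luminescence from viable-cell prosubstrate reduction read repeatedly during 40 h treatment at 37 C.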

[4] = qHTS RealTime-Glo MT Cell Viability Assay in HEK293 cells - 40 hour (AID 1224874); settings: RealTime-Glo luminescence; max response: stronger effect = lower value; also: nearly all actives have a fitted effect of over 50% in size; also: potency is read from the fitted curve at half-maximal effect
Method in brief: (§2)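 Luminescence, which tracks viable cell number through reduction of the prosubstrate to a NanoLuc substrate, was read over continuous 37 C culture. Cells (600/well) were premixed with reagent and rested 5 h before 23 nL of compound in DMSO was pinned.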

[5] = A CellTox Green Cytotoxicity Assay to monitor cytotoxicity in HEK293 cells - 24 hour (AID 1224875); also: series mostly up to about 77 µM; nearly all actives have a fitted effect of over 45% in size
Method in brief: as §1

[6] = A CellTox Green Cytotoxicity Assay to monitor cytotoxicity in HepG2 cells - 16 hour (AID 1224876); also: nearly all actives have a fitted effect of over 45% in size
Method in brief: (§3)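 Real-time cytotoxicity: fluorescence of a cell-impermeant cyanine dye binding DNA of dead HepG2 cells, measured repeatedly (0–40 h) during compound exposure at 37 C. Cells seeded 600/well with reagent, dosed after 5 h.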

[7] = qHTS RealTime-Glo MT Cell Viability Assay in HepG2 cells - 32 hour (AID 1224877); also: nearly all actives have a fitted effect of over 55% in size
Method in brief: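 Viability was tracked continuously by NanoLuc luminescence from prosubstrate reduced by living HepG2 cells, at successive time points over 40 h of compound exposure. Cells with reagent were preincubated 5 h at 37 °C before compound addition.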

[8] = A CellTox Green Cytotoxicity Assay to monitor cytotoxicity in HepG2 cells - 24 hour (AID 1224878); also: nearly all actives have a fitted effect of over 45% in size; also: potency is read from the fitted curve at half-maximal effect
Method in brief: as §3

[9] = A CellTox Green Cytotoxicity Assay to monitor cytotoxicity in HepG2 cells - 40 hour (AID 1224879); also: nearly all actives have a fitted effect of over 40% in size
Method in brief: as §3

[10] = qHTS RealTime-Glo MT Cell Viability Assay in HEK293 cells - 0 hour (AID 1224880)
Method in brief: as §2

Row | SMILES | Potency [1] | Potency [2] | Potency [3] | max response [4] | Potency [5] | Potency [6] | Potency [7] | Potency [8] | Potency [9] | Potency [10] | Potency [4]
1 | NC1CCCCC1N (stereo not drawn) | inactive | inactive | inactive | -12.3% (inactive) and -1.05% (inactive) | inactive | inactive | inactive | inactive | inactive | inactive | –
2 | CC(C)(CO)CO | inactive | inactive | inactive | 3.9% (inactive) and 0.954% (inactive) | inactive | inactive | inactive | inactive | inactive | inactive | –
3 | O=C(Cl)c1ccc(C(=O)Cl)cc1 | inactive | inactive | inactive | -18.9% (inactive) and 3.42% (inactive) | inactive | inactive | inactive | inactive | inactive | inactive | –
4 | CC(=O)C(C)C | inactive | inactive | inactive | 9.65% (inactive) | inactive | inactive | inactive | inactive | inactive | inactive | –
5 | NC(N)=S | inactive | inactive | inactive | 2.78% (inactive) and 0.322% (inactive) | inactive | inactive | inactive | inactive | inactive | inactive | –
6 | CC1(C)C(=O)N(Cl)C(=O)N1Cl | inactive | inactive | inactive | 1.41% (inactive) and 7.94% (inactive) | inactive | inactive | inactive | inactive | inactive | inactive | –
7 | Clc1cccc(Cl)c1NC1=NCCN1 | inactive | inactive | inactive | 1.29% (inactive) and 0.883% (inactive) | inactive | inactive | inactive | inactive | inactive | inactive | –
8 | OCC(O)CS (stereo not drawn) | inactive | inactive | inactive | 14.9% (inactive) and 3.08% (inactive) | inactive | inactive | inactive | inactive | – | inactive | –
9 | CC1(C)[C@@H](O[C@H]2O[C@H](C(=O)O)[C@@H](O)[C@H](O)[C@H]2O[C@@H]2O[C@H](C(=O)O)[C@@H](O)[C@H](O)[C@H]2O)CC[C@]2(C)[C@H]3C(=O)C=C4[C@@H]5C[C@@](C)(C(=O)O)CC[C@]5(C)CC[C@@]4(C)[C@]3(C)CC[C@@H]12 | inactive | inactive | inactive | -4.4% (inactive) and 0.425% (inactive) | inactive | inactive | inactive | inactive | – | – | –
10 | C=C1C[C@]23C[C@@]1(O)CC[C@H]2[C@@]12C=C[C@H](O)[C@@](C)(C(=O)O1)[C@H]2[C@@H]3C(=O)O | inactive | inactive | inactive | 3.96% (inactive) and 1.17% (inactive) | inactive | inactive | inactive | inactive | – | inactive | –
11 | OB(O)O | inactive | inactive | inactive | 1.85% (inactive) and 3.92% (inactive) | inactive | inactive | inactive | inactive | inactive | inactive | –
12 | Cc1ccccc1C=O | inactive | inactive | inactive | 5.78% (inactive) and -0.406% (inactive) | inactive | inactive | inactive | inactive | – | inactive | –
13 | COc1ccc(N)c(OC)c1 | inactive | inactive | inactive | -8.13% (inactive) and -8.26% (inactive) | inactive | inactive | inactive | inactive | inactive | inactive | –
14 | COC(=O)OC | inactive | inactive | inactive | 8.45% (inactive) and 1.69% (inactive) | inactive | inactive | inactive | inactive | inactive | inactive | –
15 | c1cnc2c(c1)ccc1cccnc12 | 49.4 µM (active) and 43.6 µM (active) and inactive | 11 µM (active) | inactive | – | inactive | inactive | inactive | inactive | – | inactive | 3.12 µM (active) and 7.76 µM (active) and 6.92 µM (active)
16 | Nc1nc(N)c2nc(-c3ccccc3)c(N)nc2n1 | inactive | inactive | inactive | -27.6% (inactive) | inactive | inactive | inactive | 54.9 µM (active) and inactive | – | inactive | 24.8 µM (active) and 19.5 µM (active)
17 | O=C1OC(=O)c2c(Cl)c(Cl)c(Cl)c(Cl)c21 | inactive | inactive | inactive | 1.44% (inactive) | inactive | inactive | inactive | inactive | inactive | inactive | –
18 | CC(O)CNCC(C)O (stereo not drawn) | inactive | inactive | inactive | 3.16% (inactive) | inactive | inactive | inactive | inactive | inactive | inactive | –
19 | CC(=O)OCc1ccc2c(c1)OCO2 | inactive | inactive | inactive | 2.92% (inactive) and 8.23% (inactive) | inactive | inactive | inactive | inactive | inactive | inactive | –
20 | Cc1ccc(C)c(S(=O)(=O)O)c1 | inactive | inactive | inactive | 6.87% (inactive) and -2.89% (inactive) | inactive | inactive | inactive | inactive | inactive | inactive | –

Row | SMILES | Potency [1] | Potency [2] | Potency [3] | max response [4] | Potency [5] | Potency [6] | Potency [7] | Potency [8] | Potency [9] | Potency [10] | Potency [4]
21 | CC(C=O)Cc1ccc(C(C)(C)C)cc1 (stereo not drawn) | inactive | inactive | inactive | 0.145% (inactive) and -7.53% (inactive) | inactive | inactive | inactive | inactive | inactive | inactive | –
22 | O=C(O)Cc1c[nH]c2ccccc12 | inactive | inactive | inactive | 12.4% (inactive) and 16.9% (inactive) | inactive | inactive | inactive | inactive | – | inactive | –
23 | COC(=O)/C=C\C(=O)OC | inactive | inactive | inactive | 12.2% (inactive) and 10.6% (inactive) | inactive | inactive | inactive | inactive | inactive | inactive | –
24 | CCn1cc(C(=O)O)c(=O)c2cc3c(cc21)OCO3 | inactive | inactive | inactive | 10.2% (inactive) and 3.68% (inactive) | inactive | inactive | inactive | inactive | inactive | inactive | –
25 | CCN(CC)CCNC(=O)c1ccc(N)cc1 | inactive | inactive | inactive | 3.82% (inactive) and 1.96% (inactive) | inactive | inactive | inactive | inactive | inactive | inactive | –
26 | C=CC(=O)NCOCCCC | inactive | inactive | inactive | 1.11% (inactive) and 4.5% (inactive) | inactive | inactive | inactive | inactive | inactive | inactive | –
27 | CCCCCCCCO | inactive | inactive | inactive | 2.5% (inactive) and 9.18% (inactive) | inactive | inactive | inactive | inactive | – | inactive | –
28 | CCc1cccc(O)c1 | inactive | inactive | inactive | -1.01% (inactive) and 0% (inactive) | inactive | inactive | inactive | inactive | inactive | inactive | –
29 | C[n+]1ccn(CCO)c1 | inactive | inactive | inactive | 6.1% (inactive) and 16.8% (inactive) | inactive | inactive | inactive | inactive | inactive | inactive | –
30 | O=c1c(O)c(-c2ccc(O)c(O)c2)oc2cc(O)cc(O)c12 | inactive | inactive | inactive | -22.5% (inactive) | inactive | inactive | inactive | inactive | inactive | – | –
31 | Cc1ccncc1 | inactive | inactive | inactive | 1.94% (inactive) and -1.5% (inactive) | inactive | inactive | inactive | inactive | inactive | inactive | –
32 | COc1c2ccoc2cc2oc(=O)ccc12 | inactive | inactive | inactive | -25.5% (inactive) and -38.4% (inactive) | inactive | inactive | inactive | inactive | – | inactive | –
33 | Cc1ccc(C(C)C)cc1 | inactive | inactive | inactive | 2.75% (inactive) and 28.4% (inactive) | inactive | inactive | inactive | inactive | inactive | inactive | –
34 | Cc1cc(C)c(O)c(C)c1 | inactive | inactive | inactive | 3.39% (inactive) and -0.795% (inactive) | inactive | inactive | inactive | inactive | inactive | inactive | –
35 | COC(=O)CCCCC(=O)OC | inactive | inactive | inactive | 6.2% (inactive) and 1.04% (inactive) | inactive | inactive | inactive | inactive | inactive | inactive | –
36 | COc1cc(NC(=O)CC(C)=O)c(OC)cc1Cl | inactive | inactive and 21.9 µM (active) | inactive | -13.4% (inactive) | inactive | inactive | inactive | inactive | – | inactive | 12.3 µM (active)
37 | Cc1ccc([N+](=O)[O-])cc1N | inactive | inactive | inactive | 10.1% (inactive) and 0.36% (inactive) | inactive | inactive | inactive | inactive | inactive | inactive | –
38 | CCCCC(CC)COC(=O)c1ccc(C(=O)OCC(CC)CCCC)cc1 (stereo not drawn) | inactive | inactive | inactive | 10.3% (inactive) and 17.5% (inactive) | inactive | inactive | inactive | inactive | – | inactive | –
39 | CN1Cc2c(N)cccc2C(c2ccccc2)C1 (stereo not drawn) | inactive | inactive | inactive | -23.8% (inactive) and -3.82% (inactive) | inactive | inactive | inactive | – | inactive | inactive | –
